This is an account of results in PubChem BioAssay (NCATS).

Results filed as inconclusive are left out. Activity calls are given as the source filed them. The call rests on the fitted dose curve; in most records, active means well fitted curve in the direction sought with a large enough effect; inconclusive means small, poorly fitted or top-dose-only effect, or another doubt; inactive means no such curve, though single readings can be large; an effect the other way counts as inactive or inconclusive.

Assay [1] can be described thus: Quantitative High-Throughput drug screen in 47 multiple myeloma cell lines against the NCATS MIPE library collection: VP6_DJ cell viability assay (AID 1919867). Further: nearly all actives have a fitted effect of over 40% in size. Further: potency means the concentration at half of the fitted maximal effect. The essentials:
(§1)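 ATP-based CellTiter-Glo luminescence after 48 h drug exposure (37 °C, 5% CO2) of 500 myeloma cells per well. DMSO-only wells set 100% viability, media-only wells 0%; MIPE 4.0 library added by pin tool.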

A short description of assay [2]: Quantitative High-Throughput drug screen in 47 multiple myeloma cell lines against the NCATS MIPE library collection: UTMC2_PLB cell viability assay (AID 1919868). Further: nearly all actives have a fitted effect of over 55% in size. Further: potency means the concentration at half of the fitted maximal effect. The settings on record: CellTiter-Glo ATP luminescence, 48 h; viability (% of DMSO control): at 45.8 µM (top of the series). The essentials:
as §1

Assay [3] is described as follows: Quantitative High-Throughput drug screen in 47 multiple myeloma cell lines against the NCATS MIPE library collection: PE2_PLB cell viability assay (AID 1919869). Further: nearly all actives have a fitted effect of over 35% in size. Further: potency means the concentration at half of the fitted maximal effect. The essentials: as §1
Assay [4] can be described thus: Quantitative High-Throughput drug screen in 47 multiple myeloma cell lines against the NCATS MIPE library collection: PCM6_Riken cell viability assay (AID 1919870). Further: nearly all actives have a fitted effect of over 30% in size. Further: potency means the concentration at half of the fitted maximal effect. The essentials: as §1
Assay [5] can be described thus: Quantitative High-Throughput drug screen in 47 multiple myeloma cell lines against the NCATS MIPE library collection: RPMI8226_ATCC cell viability assay (AID 1919871). Further: nearly all actives have a fitted effect of over 30% in size. Further: potency means the concentration at half of the fitted maximal effect. The essentials:
as §1

Assay [6] in a line: Quantitative High-Throughput drug screen in 47 multiple myeloma cell lines against the NCATS MIPE library collection: OPM2_DSMZ cell viability assay (AID 1919872). Further: nearly all actives have a fitted effect of over 30% in size. Further: potency means the concentration at half of the fitted maximal effect. The essentials: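 Steps: seed 500 cells per well; pin-transfer MIPE 4.0 library; incubate 48 h at 37C, 5% CO2, humidified; add CellTiter-Glo, 5 min room temperature; read luminescence.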
Assay [7] is described as follows: Quantitative High-Throughput drug screen in 47 multiple myeloma cell lines against the NCATS MIPE library collection: KMS11_JCRBsus cell viability assay (AID 1919873). Further: nearly all actives have a fitted effect of over 50% in size. Further: potency means the concentration at half of the fitted maximal effect. The essentials:
as §1

Assay [8] in a line: Quantitative High-Throughput drug screen in 47 multiple myeloma cell lines against the NCATS MIPE library collection: KMS28BM_JCRB cell viability assay (AID 1919874). Further: nearly all actives have a fitted effect of over 35% in size. Further: potency means the concentration at half of the fitted maximal effect. The essentials: as §1
The target of assay [9] is Cytochrome P450 3A4 (Homo sapiens) (UniProt P08684). The assay is described as follows: qHTS for inhibitors of CYP3A4 against the NCATS DSHEA and TCM libraries (AID 1919971).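 Further: inhibition lowers luminescence from luciferin made by CYP3A4.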 The essentials:
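Concentration-response screening with isoform-matched pro-luciferin substrates. The CYP reaction was initiated by NADPH regenerating solution and ran 30-45 min in darkness at room temperature.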

Sequence of Cytochrome P450 3A4 (Homo sapiens) (P08684 whole entry, looked up, canonical isoform): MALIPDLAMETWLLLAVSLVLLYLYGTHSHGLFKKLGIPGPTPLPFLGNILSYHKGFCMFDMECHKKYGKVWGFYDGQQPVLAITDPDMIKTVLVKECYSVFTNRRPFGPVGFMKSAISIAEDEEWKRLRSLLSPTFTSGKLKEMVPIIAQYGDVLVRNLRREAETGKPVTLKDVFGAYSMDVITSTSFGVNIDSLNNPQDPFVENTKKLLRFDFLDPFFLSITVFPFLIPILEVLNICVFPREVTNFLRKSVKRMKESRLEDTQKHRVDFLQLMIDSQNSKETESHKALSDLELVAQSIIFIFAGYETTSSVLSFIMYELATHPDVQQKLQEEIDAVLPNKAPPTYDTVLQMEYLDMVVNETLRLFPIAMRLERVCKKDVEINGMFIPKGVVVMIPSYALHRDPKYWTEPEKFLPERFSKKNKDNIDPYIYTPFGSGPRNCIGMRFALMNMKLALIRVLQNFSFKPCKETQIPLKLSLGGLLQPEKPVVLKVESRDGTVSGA

On to `OCc1ccccc1O[C@@H]1O[C@H](CO)[C@H](O)[C@H](O)[C@H]1O`, for which the Potency result in assay [1], in [2], in assay [3], in assay [4], in assay [5] and in assay [6] was “inactive” each time. The Potency entry in [7] and in assay [8] was “inactive” in each case.
As to `FC(F)c1nc2ccccc2n1-c1nc(N2CCOCC2)nc(N2CCOCC2)n1`, the Potency in assay [1] is 0.132 µM (active); in assay [2] it was 118 nM (active); in assay [3], 0.372 µM (active); in [5], 296 nM (active); in assay [6], 2.09 µM (active).
Turning to `C[C@@]12C[C@@]3(O)O[C@@H](O1)[C@]1(COC(=O)c4ccccc4)[C@@H]3C[C@@]12O[C@@H]1O[C@H](CO)[C@@H](O)[C@H](O)[C@@H]1O`, in assay [1], the Potency was 2.64 µM (active). Further, the Potency result in [3], in [4], in [5], in assay [6], in assay [8] and in assay [9] was “inactive” in each case.
For `COc1cc(C(=O)NC2CCN(C)CC2)ccc1Nc1ncc2c(n1)N(C1CCCC1)CCC(=O)N2C(C)C`, the Potency was 14.8 µM (active) in assay [1]; 20.9 µM (active) in assay [3]; 18.7 µM (active) in assay [4]; 20900 nM (active) in assay [7]; 14800 nM (active) in [8].
As for `CCc1cc(C(C)=NOCc2ccc(C3CCCCC3)c(C(F)(F)F)c2)ccc1CN1CC(C(=O)O)C1`, the Potency in [1] and in assay [4] was 11.8 µM (active) in each case. Also, in [7], the Potency entry is “inactive”.
As for `O=C(O)CCCCC(CCSCc1ccccc1)SCc1ccccc1` (configuration not stated), the Potency in assay [1] was 16.6 µM (active). Moreover, the Potency entry in assay [3], in [5] and in [6] was “inactive” throughout.
With `CC(=O)N1CCN(c2ccc(OCc3nn(C)c(C)c3-c3cccc4c(CCCOc5cccc6ccccc56)c(C(=O)O)n(Cc5cccnc5)c34)cc2)CC1`, the Potency was 0.332 µM (active) in assay [1]; 1.66 µM (active) in assay [3]; 1.18 µM (active) in assay [4]; 23500 nM (active) in [5]; 23.5 µM (active) in [6]; 105 nM (active) in assay [7]. Also, the Potency in [8] is 23.5 nM (active).
For `COc1cccc2c1C(=O)c1c(O)c3c(c(O)c1C2=O)C[C@@](O)(C(=O)CO)C[C@@H]3O[C@H]1C[C@H](N)[C@H](OC2CCCCO2)[C@H](C)O1` (some centres not stated), the Potency in [1] was 5.26 µM (active); in assay [2], 166 nM (active); in assay [3], 1.18 µM (active); in [4] it was 1.32 µM (active); in [5] it was 7430 nM (active); in assay [6] it was 16.6 µM (active). Further, the Potency in [7] is 2640 nM (active); in assay [8], 1660 nM (active).
As to `CCC(C=C[C@@H]1OC(=O)C=C[C@H]1C)=C[C@H](C)CC=CC(C)=C[C@@H](C)C(=O)[C@@H](C)[C@H](O)[C@@H](C)CC(C)=CC(=O)O`, the Potency in assay [1] is 0.0139 µM (active); in [2], 17.5 nM (active); in assay [3], 0.0196 µM (active); in [4] it was 0.0098 µM (active); in assay [5], 31.1 nM (active); in assay [7], 13.9 nM (active). Further, in assay [8], the Potency is 11 nM (active).
With `C=C1CCC2[C@](C)(CO)C(O)CC[C@]2(C)C1CC=C1C(=O)OCC1O` (some centres not stated), the Potency result in assay [1], in [3], in [4], in [7] and in assay [8] was “inactive” throughout. The Potency in assay [5] was 17.1 nM (active).
As to `CC(C(C)N1CC(=O)NC(=O)C1)N1CC(=O)NC(=O)C1` (configuration not stated), in [2], the Potency is 526 nM (active). The Potency entry in [3], in assay [4], in assay [5], in [6], in [7] and in assay [8] was “inactive” in each case.
As for `C=CCNc1c(O)cc2c(O)c1C[C@@H](C)C[C@H](OC)[C@@H](O)[C@@H](C)C=C(C)[C@H](OC(N)=O)[C@@H](OC)C=CC=C(C)C(=O)N2`, the Potency in assay [1] was 0.118 µM (active); in [2] it was 418 nM (active); in assay [3] it was 1.48 µM (active); in assay [4], 0.833 µM (active); in assay [5] it was 418 nM (active); in [6], 1.66 µM (active). Also, the Potency in assay [7] was 46.9 nM (active); in assay [8], 935 nM (active).
Consider `Cc1coc2c1C(=O)C(=O)c1c-2ccc2c(C)cccc12`, for which the Potency in [1] was 11.8 µM (active); in [4] it was 3.72 µM (active).
Turning to `Cc1cc(-c2nnc3n2CCCCC3)c(C)n1-c1ccccc1`, the Potency result in [1], in assay [2], in assay [3], in assay [6] and in [7] was “inactive” in each case.
Turning to `COC1=C2C[C@@H](C)C[C@H](OC)[C@@H](O)[C@@H](C)C=C(C)[C@H](OC(N)=O)[C@@H](OC)C=CC=C(C)C(=O)NC(=CC1=O)C2=O`, the Potency in assay [1] was 0.132 µM (active); in assay [2], 209 nM (active); in assay [3], 0.296 µM (active); in assay [4], 0.148 µM (active); in assay [5], 105 nM (active); in assay [6], 0.332 µM (active). The values for the Potency in assay [7] and in assay [8] were 83.3 nM (active) and 93.5 nM (active), respectively.
With `CN[C@H](CC(C)C)C(=O)N[C@H]1C(=O)N[C@@H](CC(N)=O)C(=O)N[C@@H]2C(=O)N[C@H]3C(=O)N[C@H](C(=O)N[C@H](C(=O)O)c4cc(O)cc(O)c4-c4cc3ccc4O)[C@H](O)c3ccc(c(Cl)c3)Oc3cc2cc(c3O[C@@H]2O[C@H](CO)[C@@H](O)[C@H](O)[C@@H]2O[C@H]2C[C@](C)(N)[C@H](O)[C@H](C)O2)Oc2ccc(cc2Cl)[C@H]1O`, the Potency in assay [1] is 13.2 µM (active). Also, the Potency result in [3], in assay [6] and in [7] was “inactive” throughout.
`CCc1nc(-c2cccc(C)c2)c(-c2ccnc(NC(=O)c3ccccc3)c2)s1`: the Potency in assay [2] was 23500 nM (active); in assay [3] it was 13.2 µM (active); in assay [6], 18.7 µM (active); in [7] it was 20900 nM (active).
Consider `COC(=O)[C@H](CCCN=C(N)N)NS(=O)(=O)c1ccc(C)cc1`, for which the Potency result in assay [3], in assay [4], in assay [6] and in [8] was “inactive” in each case.
